These results are taken from PubChem BioAssay (EPA / NIEHS).

The AC50 is the concentration giving half of the maximal activity seen.

Records with an inconclusive call do not appear. Activity calls are given as the source filed them. The calls were made as follows, unless noted: active = hit-call score of the fitted dose curve at least 0.9, where 1 is the maximum; inactive = score below 0.9.

Experiment [1] concerns the target Hepatocyte nuclear factor 4-alpha (Homo sapiens) (UniProt P41235). Nature of the experiment: ATG_HNF4a_TRANS: Attagene TRANS-FACTORIAL HepG2 Assay for human Hepatocyte Nuclear Factor 4 alpha (HNF4a) (AID 2282982; active = hit-call score of the fitted dose curve at least 0.9, where 1 is the maximum). The conditions noted are these: HepG2 HNF4a transactivation reporter, mRNA readout. The procedure, abridged:
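Using HepG2 liver cells transfected with GAL4-UAS reporter units, chemical-induced mRNA increases were assessed after 24 hours. Fluorescent RT-PCR fragments were separated by capillary electrophoresis and compared with DMSO negative controls.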

Experiment [2] in a line: ATG_M_32_TRANS: Attagene TRANS-FACTORIAL HepG2 Assay for M32 Transcription Factor (Internal Marker) (AID 2282984; active = hit-call score of the fitted dose curve at least 0.9, where 1 is the maximum;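 also: transcript level of a background control reporter unit measured by RT-PCR and capillary electrophoresis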). The following applies: HepG2 Attagene TRANS M32 internal marker reporter. In outline: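 Fluorescence-detected mRNA induction, HepG2 liver cells, 24 h after dosing. Multiple GAL4-UAS reporter units introduced by transient transfection; background-control endpoint analysed for gain of signal against DMSO.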

In experiment [3] the target is Transcriptional activator Myb (Homo sapiens) (UniProt P10242). Kind of experiment: ATG_Myb_CIS: Attagene CIS-FACTORIAL HepG2 Assay for human Myeloblastosis (Myb) Proto-Oncogene Transcription Factor (AID 2282986). The conditions noted are these: HepG2 Attagene CIS-FACTORIAL Myb reporter transcription; actives raise or lower the signal. The procedure, abridged:
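Using HepG2 liver cells bearing transiently transfected cis-promoter reporter constructs, the assay measures induction or loss of reporter mRNA after 24 hours of dosing. Detection used fluorescently labeled RT-PCR products separated by capillary electrophoresis.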

For experiment [4], the target named is Nuclear respiratory factor 1 (Homo sapiens) (UniProt Q16656). Kind of experiment: ATG_NRF1_CIS: Attagene CIS-FACTORIAL HepG2 Assay for human Nuclear Respiratory Factor 1 (NRF1) Orphan Gene (AID 2282987). The conditions noted are these: HepG2 NRF1 cis-element reporter, Attagene multiplex; actives raise or lower the signal. The procedure, abridged: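 Reporter mRNA induction or loss in HepG2 cells after 24 h dosing; cis-regulated reporter constructs report endogenous transcription-factor activity. Quantified by RT-PCR/capillary electrophoresis fluorescence, DMSO-referenced.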
Sequence of Nuclear respiratory factor 1 (Homo sapiens) (Q16656 whole entry, looked up): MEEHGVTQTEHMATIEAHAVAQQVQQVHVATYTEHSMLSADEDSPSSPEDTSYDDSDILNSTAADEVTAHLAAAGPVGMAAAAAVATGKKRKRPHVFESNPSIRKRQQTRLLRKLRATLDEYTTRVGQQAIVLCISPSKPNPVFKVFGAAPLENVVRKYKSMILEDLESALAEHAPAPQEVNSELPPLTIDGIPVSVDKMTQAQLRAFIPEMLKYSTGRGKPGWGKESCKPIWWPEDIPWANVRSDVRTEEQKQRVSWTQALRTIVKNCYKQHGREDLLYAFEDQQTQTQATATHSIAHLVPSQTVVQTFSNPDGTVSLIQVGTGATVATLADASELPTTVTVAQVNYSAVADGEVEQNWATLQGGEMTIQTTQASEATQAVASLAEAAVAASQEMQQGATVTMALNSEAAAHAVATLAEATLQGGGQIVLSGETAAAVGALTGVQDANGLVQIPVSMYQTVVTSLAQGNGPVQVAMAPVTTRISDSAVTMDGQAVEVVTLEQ

Experiment [5] in a line: ATG_NFI_CIS: Attagene CIS-FACTORIAL HepG2 Assay for human Nuclear Factor I (NFI) (AID 2282989). The following applies: HepG2 cis-regulatory reporter, NFI response element transcription; actives raise or lower the signal. In outline:
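Transient MRTU transfection of HepG2 → 24 h chemical dosing → total RNA, oligo(dT) RT → PCR, 6-FAM primer extension, HpaI cut → capillary electrophoresis. Endpoint fitted bidirectionally relative to DMSO.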

Experiment [6] addresses Myc proto-oncogene protein (Homo sapiens) (UniProt P01106). Nature of the experiment: ATG_Myc_CIS: Attagene CIS-FACTORIAL HepG2 Assay for human Myelocytomatosis (Myc) Proto-Oncogene Transcription Factor (AID 2282990). The following applies: HepG2, Attagene cis-reporter transcription factor activity; actives raise or lower the signal. In outline: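 HepG2 cells transiently transfected with multiple cis-promoter-driven reporter transcription units, so endogenous TF activity is read. After 24 h compound exposure, reporter mRNA was quantified by RT-PCR, 6-FAM labelling, HpaI digestion and capillary electrophoresis; bidirectional fit versus DMSO.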

Experiment [7] can be described thus: ATG_NRF2_ARE_CIS: Attagene CIS-FACTORIAL HepG2 Assay for human Nuclear Factor Erythroid 2 Related Factor 2 (NFR2) response to Antioxidant Response Elements (ARE) (AID 2282992). The conditions noted are these: HepG2 Attagene ARE/NRF2 reporter, transcription factor activity; actives raise or lower the signal. In outline:
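Endogenous transcription factor activity read out as reporter transcript levels (RT-PCR plus capillary electrophoresis, fluorescence) in transiently transfected HepG2 cells. Measured at 24 h after dosing; gain or loss of signal fitted versus DMSO.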

A short description of experiment [8]: ATG_Oct_MLP_CIS: Attagene CIS-FACTORIAL HepG2 Assay for human Octamer-Binding Transcription Factor (Oct) (AID 2282993). The conditions noted are these: HepG2 Attagene cis-factorial Oct reporter, mRNA; actives raise or lower the signal. The procedure, abridged:
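Transient MRTU transfection of HepG2 → 24 h compound treatment → RNA isolation, reverse transcription, PCR → 6-FAM primer extension, HpaI digest → capillary electrophoresis. Activity fitted both directions against DMSO.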

Experiment [9] concerns the target Cellular tumor antigen p53 (Homo sapiens) (UniProt P04637). Kind of experiment: ATG_p53_CIS: Attagene CIS-FACTORIAL HepG2 Assay for human p53 Transcription Factor (AID 2282994). The conditions noted are these: HepG2 p53 cis-element reporter, Attagene mRNA; actives raise or lower the signal. In outline: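 Endogenous p53 activity read in transiently transfected HepG2 from a cis-element-driven reporter transcript after 24 h exposure. RNA reverse-transcribed, PCR-amplified, fluorescently labelled and sized by capillary electrophoresis; gain or loss fitted against DMSO baseline.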

A short description of experiment [10]: ATG_M_06_TRANS: Attagene TRANS-FACTORIAL HepG2 Assay for M06 Transcription Factor (Internal Marker) (AID 2282983; active = hit-call score of the fitted dose curve at least 0.9, where 1 is the maximum). The conditions noted are these: HepG2 Attagene TRANS M06 internal marker reporter. The procedure, abridged: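 Background-control reporter readout: after 24 h chemical exposure of transiently transfected HepG2 (GAL4-UAS reporter units), mRNA quantified by RT-PCR with fluorescent labeling and capillary electrophoresis. Gain-of-signal fitting against DMSO baseline.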

For experiment [11], the target named is Oxysterols receptor LXR-alpha (Homo sapiens) (UniProt Q13133). Kind of experiment: ATG_LXRa_TRANS: Attagene TRANS-FACTORIAL HepG2 Assay for human Liver X Receptor alpha (LXRa) (AID 2282980; active = hit-call score of the fitted dose curve at least 0.9, where 1 is the maximum). The conditions noted are these: HepG2 Attagene TRANS reporter, LXRa transactivation. The procedure, abridged:
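Chemical-induced reporter mRNA measured by RT-PCR with fluorescent labelling and capillary electrophoresis after 24 h dosing of transiently transfected HepG2 cells expressing exogenous NR-Gal4 chimeras; increases scored against DMSO baseline.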

A short description of experiment [12]: ATG_NF_kB_CIS: Attagene CIS-FACTORIAL HepG2 Assay for human Nuclear Factor Kappa B (NF-kB) (AID 2282991). The following applies: HepG2 Attagene cis-factorial NF-kB reporter mRNA; actives raise or lower the signal. In outline: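 DMSO served as negative control and baseline for bidirectional curve fitting. Transiently transfected HepG2 cells were dosed for 24 h, then reporter transcripts were measured by RT-PCR with capillary electrophoresis detection.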

A short description of experiment [13]: BSK_3C_TissueFactor: BioMAP Diversity Plus: 3C Assay for Tissue Factor Biomarker Activity (AID 2282997). The following applies: BioMAP 3C HUVEC, tissue factor biomarker readout; actives raise or lower the signal. In outline:
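Tissue factor on primary human umbilical vein endothelium was read by ELISA 24 h after dosing, gain or loss relative to DMSO. Cytotoxicity ran alongside via SRB (0.1%, TCA-fixed, 560 nm).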

Experiment [14] is described as follows: BSK_3C_uPAR: BioMAP Diversity Plus: 3C Assay for Urokinase-type plasminogen activator receptor (uPAR) Biomarker Activity (AID 2282998). The following applies: BioMAP 3C HUVEC, uPAR biomarker ELISA; actives raise or lower the signal. In outline:
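ELISA readout of uPAR on human vascular endothelium (umbilical vein primary cells), taken 24 h after chemical dosing. Increases and decreases are both fitted relative to DMSO vehicle.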

The target in experiment [15] is Nuclear receptor subfamily 4 group A member 2 (Homo sapiens) (UniProt P43354). Kind of experiment: ATG_NURR1_TRANS: Attagene TRANS-FACTORIAL HepG2 Assay for human Nuclear Receptor Related Protein 1 (NURR1) (AID 2282985; active = hit-call score of the fitted dose curve at least 0.9, where 1 is the maximum). The conditions noted are these: HepG2 Attagene TRANS reporter, mRNA readout. In outline: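 Chimeric NR-Gal4 proteins were expressed in human HepG2 cells bearing GAL4-UAS reporter units, and induced reporter mRNA was quantified 24 h post-dosing by RT-PCR and capillary electrophoresis.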
Sequence of Nuclear receptor subfamily 4 group A member 2 (Homo sapiens) (P43354 whole entry, looked up, the tested form may be a part): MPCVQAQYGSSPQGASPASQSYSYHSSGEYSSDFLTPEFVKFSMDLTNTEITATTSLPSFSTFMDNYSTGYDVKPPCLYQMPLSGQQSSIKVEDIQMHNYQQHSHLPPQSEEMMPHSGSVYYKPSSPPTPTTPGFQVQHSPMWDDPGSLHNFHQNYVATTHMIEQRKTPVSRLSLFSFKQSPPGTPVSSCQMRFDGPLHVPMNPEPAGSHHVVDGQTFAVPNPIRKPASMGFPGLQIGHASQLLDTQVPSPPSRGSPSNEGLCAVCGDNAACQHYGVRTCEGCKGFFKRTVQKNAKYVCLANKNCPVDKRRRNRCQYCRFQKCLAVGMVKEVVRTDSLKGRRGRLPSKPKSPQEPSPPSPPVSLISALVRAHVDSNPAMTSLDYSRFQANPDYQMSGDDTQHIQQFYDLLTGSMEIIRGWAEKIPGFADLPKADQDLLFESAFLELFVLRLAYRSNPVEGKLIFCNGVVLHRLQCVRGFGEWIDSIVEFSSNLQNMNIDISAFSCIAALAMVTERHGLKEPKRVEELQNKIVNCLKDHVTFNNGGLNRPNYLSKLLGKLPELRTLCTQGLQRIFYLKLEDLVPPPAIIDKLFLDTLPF

Experiment [16] can be described thus: BSK_3C_VCAM1: BioMAP Diversity Plus: 3C Assay for Vascular cell adhesion molecule 1 (VCAM1) Biomarker Activity (AID 2282999). The following applies: BioMAP 3C HUVEC, VCAM1 ELISA, cytokine-stimulated; actives raise or lower the signal. In outline: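 Vascular primary endothelium (human umbilical vein) was exposed to chemicals and assayed 24 h later. VCAM-1 levels came from ELISA, with DMSO serving as baseline for bidirectional fitting.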

Experiment [17] has as its target Oxysterols receptor LXR-beta (Homo sapiens) (UniProt P55055). Kind of experiment: ATG_LXRb_TRANS: Attagene TRANS-FACTORIAL HepG2 Assay for human Liver X Receptor beta (LXRb) (AID 2282981; active = hit-call score of the fitted dose curve at least 0.9, where 1 is the maximum). The conditions noted are these: HepG2 Attagene TRANS GAL4-LXRb reporter, mRNA. In outline: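 Liver-derived HepG2 cells transfected with Gal4-responsive reporters were dosed for 24 h. Activation was scored as rise in reporter mRNA, by RT-PCR and capillary electrophoresis, above DMSO baseline.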

Sequence of Hepatocyte nuclear factor 4-alpha (Homo sapiens) (P41235 whole entry, looked up, the tested form may be a part): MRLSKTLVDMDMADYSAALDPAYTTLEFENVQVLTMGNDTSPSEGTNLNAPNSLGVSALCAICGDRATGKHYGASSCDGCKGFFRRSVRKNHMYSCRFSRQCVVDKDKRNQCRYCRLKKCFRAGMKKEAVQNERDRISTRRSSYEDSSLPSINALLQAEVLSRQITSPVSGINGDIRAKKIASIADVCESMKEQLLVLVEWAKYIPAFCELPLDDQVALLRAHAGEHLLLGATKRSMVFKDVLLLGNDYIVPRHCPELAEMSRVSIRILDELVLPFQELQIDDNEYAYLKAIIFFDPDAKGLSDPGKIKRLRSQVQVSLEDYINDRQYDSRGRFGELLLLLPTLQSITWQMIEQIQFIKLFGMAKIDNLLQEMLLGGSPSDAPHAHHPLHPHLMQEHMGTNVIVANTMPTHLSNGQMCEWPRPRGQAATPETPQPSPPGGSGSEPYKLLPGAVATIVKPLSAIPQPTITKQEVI
Sequence of Transcriptional activator Myb (Homo sapiens) (P10242 whole entry, looked up): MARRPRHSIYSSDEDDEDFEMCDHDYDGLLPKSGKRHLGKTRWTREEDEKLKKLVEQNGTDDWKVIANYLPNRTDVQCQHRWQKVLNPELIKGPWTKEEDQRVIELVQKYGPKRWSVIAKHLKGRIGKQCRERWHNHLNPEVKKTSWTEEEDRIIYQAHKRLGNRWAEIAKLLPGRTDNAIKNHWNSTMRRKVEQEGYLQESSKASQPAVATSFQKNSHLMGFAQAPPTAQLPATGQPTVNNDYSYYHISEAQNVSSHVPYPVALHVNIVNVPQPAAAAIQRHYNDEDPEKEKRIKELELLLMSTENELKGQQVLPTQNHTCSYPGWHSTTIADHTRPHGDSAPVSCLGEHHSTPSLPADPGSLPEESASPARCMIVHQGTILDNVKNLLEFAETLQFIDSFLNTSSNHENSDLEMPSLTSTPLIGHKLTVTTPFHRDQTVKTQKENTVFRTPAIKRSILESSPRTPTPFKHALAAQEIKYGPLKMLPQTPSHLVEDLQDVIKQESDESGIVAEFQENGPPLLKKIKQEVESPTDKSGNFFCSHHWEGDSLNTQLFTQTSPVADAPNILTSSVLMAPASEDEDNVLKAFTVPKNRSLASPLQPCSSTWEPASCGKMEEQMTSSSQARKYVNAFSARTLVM
Sequence of Myc proto-oncogene protein (Homo sapiens) (P01106 whole entry, looked up): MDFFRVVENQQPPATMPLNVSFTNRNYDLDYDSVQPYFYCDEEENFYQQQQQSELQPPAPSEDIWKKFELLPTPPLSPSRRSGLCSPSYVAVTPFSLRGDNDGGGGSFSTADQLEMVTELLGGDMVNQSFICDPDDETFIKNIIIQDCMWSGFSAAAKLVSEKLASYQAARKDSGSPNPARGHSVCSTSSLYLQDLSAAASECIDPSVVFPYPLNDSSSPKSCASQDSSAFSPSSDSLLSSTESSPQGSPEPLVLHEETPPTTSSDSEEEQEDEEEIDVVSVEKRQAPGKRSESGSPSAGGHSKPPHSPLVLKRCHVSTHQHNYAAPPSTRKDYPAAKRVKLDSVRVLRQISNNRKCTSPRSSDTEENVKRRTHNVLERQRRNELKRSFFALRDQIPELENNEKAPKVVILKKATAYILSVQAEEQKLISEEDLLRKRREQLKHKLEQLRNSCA
Sequence of Cellular tumor antigen p53 (Homo sapiens) (P04637 whole entry, looked up): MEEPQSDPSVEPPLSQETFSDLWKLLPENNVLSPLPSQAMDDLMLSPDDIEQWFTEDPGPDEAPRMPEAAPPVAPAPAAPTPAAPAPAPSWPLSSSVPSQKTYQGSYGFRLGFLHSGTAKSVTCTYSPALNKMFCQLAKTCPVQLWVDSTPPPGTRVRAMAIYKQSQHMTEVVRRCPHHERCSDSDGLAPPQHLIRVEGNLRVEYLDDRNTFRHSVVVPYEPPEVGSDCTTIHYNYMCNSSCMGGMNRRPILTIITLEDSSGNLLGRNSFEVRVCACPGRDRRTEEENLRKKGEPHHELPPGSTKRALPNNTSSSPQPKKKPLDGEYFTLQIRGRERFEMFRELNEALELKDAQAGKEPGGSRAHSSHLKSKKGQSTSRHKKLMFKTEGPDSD
Sequence of Oxysterols receptor LXR-alpha (Homo sapiens) (Q13133 whole entry, looked up, the tested form may be a part): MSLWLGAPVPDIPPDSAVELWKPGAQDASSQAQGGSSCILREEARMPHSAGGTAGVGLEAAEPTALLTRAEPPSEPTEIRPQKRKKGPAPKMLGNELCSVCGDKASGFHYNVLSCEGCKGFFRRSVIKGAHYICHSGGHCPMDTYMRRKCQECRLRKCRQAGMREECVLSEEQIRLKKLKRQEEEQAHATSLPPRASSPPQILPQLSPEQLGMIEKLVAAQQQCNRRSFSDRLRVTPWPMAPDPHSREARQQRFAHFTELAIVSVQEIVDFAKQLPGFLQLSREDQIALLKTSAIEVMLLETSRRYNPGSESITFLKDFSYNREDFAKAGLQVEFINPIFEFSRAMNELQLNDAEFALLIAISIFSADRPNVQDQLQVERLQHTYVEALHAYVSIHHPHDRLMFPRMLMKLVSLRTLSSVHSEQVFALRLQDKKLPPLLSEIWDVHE
Sequence of Oxysterols receptor LXR-beta (Homo sapiens) (P55055 whole entry, looked up, the tested form may be a part): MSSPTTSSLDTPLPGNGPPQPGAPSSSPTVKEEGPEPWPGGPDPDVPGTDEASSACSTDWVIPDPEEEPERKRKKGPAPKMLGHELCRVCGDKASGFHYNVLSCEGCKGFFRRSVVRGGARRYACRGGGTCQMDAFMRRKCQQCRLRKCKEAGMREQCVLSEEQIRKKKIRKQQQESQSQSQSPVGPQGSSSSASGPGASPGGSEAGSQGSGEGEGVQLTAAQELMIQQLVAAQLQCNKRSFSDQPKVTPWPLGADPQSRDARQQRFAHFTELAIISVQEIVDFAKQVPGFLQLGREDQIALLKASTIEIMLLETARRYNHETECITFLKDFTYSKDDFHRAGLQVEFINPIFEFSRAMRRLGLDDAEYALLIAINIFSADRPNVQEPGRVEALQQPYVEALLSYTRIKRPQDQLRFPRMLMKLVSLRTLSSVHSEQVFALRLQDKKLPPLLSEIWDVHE

Consider `NC(=O)Nc1ccccc1`, for which the compound was called inactive in experiment [1], in experiment [2], in [3], in [4], in experiment [5] and in [6]. Moreover, the compound was classed as inactive in [7], in experiment [8] and in [9].
On to `CC(=O)CC(=O)Nc1ccccc1C`, for which the result in [1], in [10], in [3], in experiment [4], in experiment [5] and in experiment [6] was inactive. Also, the compound was classed as inactive in [7], in experiment [8] and in experiment [9].
In the case of `O=C1CCCCCCCCCCCN1`, the outcome in experiment [11], in experiment [10], in experiment [3], in experiment [4], in experiment [5] and in experiment [6] was inactive. Besides, the compound was classed as inactive in [12], in experiment [7], in [8], in experiment [9], in experiment [13] and in [14].
`CC/C=C\CCOC(=O)c1ccccc1O`: the compound was called inactive in [1], in experiment [2], in experiment [15], in experiment [3], in [4] and in [5]. Also, the result in experiment [6], in [12] and in experiment [8] was inactive. In addition, the half-maximal activity concentration (AC50) in [7] is 100 µM (active); in experiment [9] it was 138 µM (active); in [13], 25.4 µM (active); in [14], 31.8 µM (active); in experiment [16], 30.1 µM (active).
`CC(=O)OCCc1ccccc1`: the call in [1], in [2], in experiment [3], in experiment [4], in [5] and in [6] was inactive. The compound was called inactive in [7], in [8] and in experiment [9].
For the compound `CCCC=C(C=O)CC`, the call in experiment [17], in experiment [1], in experiment [15], in [3], in experiment [4] and in experiment [5] was inactive. Moreover, the compound was called inactive in [6], in experiment [12], in experiment [7] and in [8].
For `CCCCOC(=O)C(C)CC` (stereo unspecified), the result in experiment [10], in experiment [15], in experiment [3], in experiment [5], in experiment [6] and in experiment [7] was inactive. Also, the compound was called inactive in [8] and in experiment [9].
With `O=C1CCCCC1C1CCCCC1` (stereo unspecified), the call in experiment [11], in [15], in experiment [3], in experiment [4], in experiment [5] and in experiment [6] was inactive. Further, the compound was called inactive in [12], in [7] and in experiment [8].
Take `C1CNCCN1`: the compound was classed as inactive in experiment [10], in experiment [2], in [3], in [4], in experiment [5] and in [6]. Also, the result in experiment [12], in experiment [8], in [9], in [13] and in [14] was inactive.
Consider `CC1OC(=O)C(C)OC1=O` (stereo unspecified), for which the compound was called inactive in experiment [1], in experiment [10], in experiment [2], in experiment [3], in [4] and in experiment [5]. Moreover, the result in experiment [6], in experiment [7], in experiment [8] and in [9] was inactive.
